Data as given in PubChem BioAssay (NCI).
About 83,000 compounds went through this panel and 20% of them were active in at least one assay; those are over-represented in the sample as a whole.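 Single-dose data. Exposure time 48 hours. Values below 10 considered active.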 The source made the active and inactive calls.

Experiments:
Assay in all cases: NCI-60 one-dose screen, 48 h (100 = growth as untreated, 0 = no growth, -100 = all killed)
Conditions in all cases: 10 µM unless noted
SK-MEL-2 melanoma = tested on: SK-MEL-2 melanoma
EKVX NSCLC = tested on: EKVX NSCLC
SN12C renal = tested on: SN12C renal
UO-31 renal = tested on: UO-31 renal
TK-10 renal = tested on: TK-10 renal
ACHN renal = tested on: ACHN renal
CAKI-1 renal = tested on: CAKI-1 renal
A498 renal = tested on: A498 renal
CCRF-CEM leukemia = tested on: CCRF-CEM leukemia
MOLT-4 leukemia = tested on: MOLT-4 leukemia

Measured: growth

N=C(N)c1ccc(-c2ccc(-c3cc(Cl)cc(Cl)c3)o2)o1
inactive: A498 renal 58.8%
active: SK-MEL-2 melanoma -43.5% | EKVX NSCLC -88.2% | SN12C renal -67.6% | UO-31 renal -68.1% | TK-10 renal -76.3% | ACHN renal -88.7% | CAKI-1 renal -74.7% | CCRF-CEM leukemia -39.1% | MOLT-4 leukemia -60.4%

N#Cc1c(-c2cccs2)cc(-c2cccnc2)[nH]c1=O
inactive: SK-MEL-2 melanoma 113% | EKVX NSCLC 105% | SN12C renal 95.2% | UO-31 renal 78% | TK-10 renal 109% | ACHN renal 97.2% | CAKI-1 renal 96.1% | A498 renal 141% | CCRF-CEM leukemia 94.7% | MOLT-4 leukemia 108%

CCOc1ccc(NC(=O)CSc2oc(-c3ccccc3)nc2S(=O)(=O)c2ccc(F)cc2)cc1
inactive: SK-MEL-2 melanoma 81.4% | EKVX NSCLC 82.7% | SN12C renal 89.4% | UO-31 renal 94.5% | TK-10 renal 83% | ACHN renal 73.7% | CAKI-1 renal 82.8% | A498 renal 63.7% | CCRF-CEM leukemia 79.8% | MOLT-4 leukemia 63.9%

COc1ccc2nc(NC(=O)CSc3nnc4n3S(=O)(=O)c3ccccc3N4C)sc2c1
inactive: SK-MEL-2 melanoma 50.6% | EKVX NSCLC 106% | SN12C renal 99.5% | TK-10 renal 140% | ACHN renal 100% | CAKI-1 renal 98.3% | A498 renal 121% | MOLT-4 leukemia 71.5%
active: UO-31 renal -72.5% | CCRF-CEM leukemia 4.33%

O=S(=O)(NCCNc1cc(-c2c(-c3cccc(O)c3)nc3sccn23)ccn1)c1ccc(C(F)(F)F)cc1
active: UO-31 renal -71.8% | MOLT-4 leukemia 9.21%
inactive: SK-MEL-2 melanoma 43.9% | EKVX NSCLC 35.7% | SN12C renal 35.6% | TK-10 renal 67.9% | ACHN renal 33.2% | CAKI-1 renal 29.3% | A498 renal 40.2% | CCRF-CEM leukemia 25.4%

CCOC(=O)CNP(=O)(OC[C@@H](Cc1ccccc1)NC(=O)c1cc2ccccc2s1)Oc1ccccc1 (stereo not given in full)
inactive: SK-MEL-2 melanoma 75.9% | EKVX NSCLC 80.6% | SN12C renal 84.9% | UO-31 renal 80.7% | TK-10 renal 109% | ACHN renal 99.9% | CAKI-1 renal 70.6% | A498 renal 38.5% | CCRF-CEM leukemia 86.5% | MOLT-4 leukemia 54.8%

COc1cnc2c(c1)C(=O)c1c-2n(CCCNCCO)c(=O)c2ccncc12
active: SK-MEL-2 melanoma -2.38% | SN12C renal 4.98% | UO-31 renal -19.8% | ACHN renal -49.8% | A498 renal -33.3% | MOLT-4 leukemia -7.69%
inactive: EKVX NSCLC 19.7% | TK-10 renal 15.9% | CAKI-1 renal 28.7% | CCRF-CEM leukemia 11.1%

Clc1ccc(Nc2nnc(COc3ccccc3)c3ccccc23)cc1
active: SK-MEL-2 melanoma -26.5% | EKVX NSCLC 6.53% | UO-31 renal -12.3% | TK-10 renal -17.5% | ACHN renal 3.37% | A498 renal -17.3% | CCRF-CEM leukemia 1.06% | MOLT-4 leukemia -32.6%
inactive: SN12C renal 17% | CAKI-1 renal 15.4%

Cc1ccc(-c2nc3nc(-c4ccc(F)cc4)nc(N4CCNCC4)c3o2)cc1
inactive: SK-MEL-2 melanoma 102% | EKVX NSCLC 127% | UO-31 renal 76.7% | A498 renal 79.5%
active: SN12C renal -48.7% | TK-10 renal -35.8% | ACHN renal -95.5% | CAKI-1 renal 1.35% | CCRF-CEM leukemia -71% | MOLT-4 leukemia -64.6%

CCN1CCN(Cc2cn(CC(=O)Nc3ccc4c(ccn4Cc4ccccc4)c3)nn2)CC1
inactive: SK-MEL-2 melanoma 106% | EKVX NSCLC 106% | SN12C renal 104% | UO-31 renal 81.3% | TK-10 renal 99.2% | ACHN renal 102% | CAKI-1 renal 86.7% | A498 renal 108% | MOLT-4 leukemia 101%
active: CCRF-CEM leukemia 7.79%

CCS/C(Nc1ccccc1)=C(\C#N)C(=O)N/N=C/c1ccc(Cl)cc1Cl
active: A498 renal -2.1% | CCRF-CEM leukemia 9.86%
inactive: SK-MEL-2 melanoma 28.3% | EKVX NSCLC 47.4% | SN12C renal 34.5% | UO-31 renal 41.9% | TK-10 renal 56.7% | ACHN renal 38.2% | CAKI-1 renal 31.5% | MOLT-4 leukemia 18.3%

COc1ccc(-c2nn(-c3ccccc3)cc2/C=C2/SC(=S)N(C)C2=O)cc1
inactive: SK-MEL-2 melanoma 108% | EKVX NSCLC 74.4% | SN12C renal 34.2% | UO-31 renal 16% | TK-10 renal 27.7% | CAKI-1 renal 38.5% | A498 renal 96.9% | CCRF-CEM leukemia 49.6% | MOLT-4 leukemia 81.3%
active: ACHN renal -0.446%

COc1ccc(C(=O)Nc2cccc(C3CC(=O)c4c(cc(OC)c(OC)c4OC)O3)c2)cc1 (stereo not given)
active: SK-MEL-2 melanoma -11.9% | A498 renal -2.96% | CCRF-CEM leukemia 9.44%
inactive: EKVX NSCLC 45% | SN12C renal 31.2% | UO-31 renal 33.7% | TK-10 renal 40.3% | ACHN renal 40.8% | CAKI-1 renal 33.3% | MOLT-4 leukemia 14.3%

CCOC(=O)c1cnc2ccccc2c1Cl
inactive: SK-MEL-2 melanoma 109% | EKVX NSCLC 103% | SN12C renal 102% | UO-31 renal 95.1% | TK-10 renal 84.4% | ACHN renal 99.4% | CAKI-1 renal 94.8% | A498 renal 56.6% | CCRF-CEM leukemia 118% | MOLT-4 leukemia 99.9%

CC(=O)N(N=Nc1ccccc1)c1cccc2ccccc12
active: ACHN renal 8.59%
inactive: SK-MEL-2 melanoma 20.1% | EKVX NSCLC 101% | SN12C renal 85.7% | UO-31 renal 61.2% | TK-10 renal 96.8% | CAKI-1 renal 31.8% | A498 renal 115% | CCRF-CEM leukemia 79.8% | MOLT-4 leukemia 76.8%

CCOC(=O)C1=C(NC)OCC1=O
inactive: SK-MEL-2 melanoma 116% | EKVX NSCLC 99.3% | SN12C renal 103% | UO-31 renal 88.3% | TK-10 renal 99.4% | ACHN renal 110% | CAKI-1 renal 100% | A498 renal 86.1% | CCRF-CEM leukemia 101% | MOLT-4 leukemia 97.3%

CCCNC(=O)Oc1ccc(/C(=C(/C)Cc2ccc(OC)cc2)c2ccc(OCCCN(C)C)cc2)cc1
inactive: SK-MEL-2 melanoma 96.5% | EKVX NSCLC 85.7% | SN12C renal 84% | UO-31 renal 60.6% | TK-10 renal 88.3% | ACHN renal 99.4% | CAKI-1 renal 101% | A498 renal 97.6% | CCRF-CEM leukemia 56.4% | MOLT-4 leukemia 33.1%

CC1=C(C(=O)OC(C)C)C(c2ccc3c(c2)OCO3)NC(=S)N1 (stereo not given)
inactive: SK-MEL-2 melanoma 102% | EKVX NSCLC 94.4% | SN12C renal 105% | UO-31 renal 84.5% | TK-10 renal 98.1% | ACHN renal 99.4% | CAKI-1 renal 93.8% | A498 renal 109% | CCRF-CEM leukemia 105% | MOLT-4 leukemia 110%

CCn1c(=S)[nH]c2c(=O)n(C)c(=O)n(C)c21
inactive: SK-MEL-2 melanoma 103% | EKVX NSCLC 95.1% | SN12C renal 101% | UO-31 renal 93.9% | TK-10 renal 108% | ACHN renal 97.6% | CAKI-1 renal 102% | A498 renal 113% | CCRF-CEM leukemia 102% | MOLT-4 leukemia 98.2%

COc1ccc(/C=N/C2=C(C#N)C(c3cccc(Cl)c3)c3c(ccc4ccccc34)O2)cc1 (stereo not given)
active: A498 renal -4.91%
inactive: SK-MEL-2 melanoma 51.2% | EKVX NSCLC 33.9% | SN12C renal 39.6% | UO-31 renal 43% | TK-10 renal 82% | ACHN renal 31% | CAKI-1 renal 20.3% | CCRF-CEM leukemia 16.9% | MOLT-4 leukemia 21.8%

O=Cc1ccc([N+](=O)[O-])s1
inactive: SK-MEL-2 melanoma 107% | EKVX NSCLC 114% | SN12C renal 84.1% | UO-31 renal 89.8% | TK-10 renal 112% | ACHN renal 90.8% | CAKI-1 renal 100% | A498 renal 94.5% | CCRF-CEM leukemia 88.2% | MOLT-4 leukemia 88.3%

CCN1CC(=O)N(/N=C2\C(=O)Nc3ccccc32)C1=S
inactive: SK-MEL-2 melanoma 92.7% | EKVX NSCLC 80.8% | SN12C renal 86.1% | UO-31 renal 60.5% | TK-10 renal 105% | ACHN renal 76.9% | CAKI-1 renal 59% | A498 renal 82.4% | CCRF-CEM leukemia 102% | MOLT-4 leukemia 98%

Cn1c(O)c(C=NCCN=Cc2c(O)n(C)c(=O)n(C)c2=O)c(=O)n(C)c1=O
inactive: SK-MEL-2 melanoma 120% | EKVX NSCLC 102% | SN12C renal 95.6% | UO-31 renal 84.7% | TK-10 renal 116% | ACHN renal 101% | CAKI-1 renal 94.4% | A498 renal 127%
active: CCRF-CEM leukemia 7.42% | MOLT-4 leukemia -46.6%

COc1ccc(C(=O)Nc2ncc(Cc3cccc(Cl)c3)s2)cc1OC
inactive: EKVX NSCLC 34.1% | SN12C renal 39.9% | UO-31 renal 31.2% | TK-10 renal 38.5% | ACHN renal 16.8% | CAKI-1 renal 12.8% | CCRF-CEM leukemia 17.3% | MOLT-4 leukemia 29.2%
active: SK-MEL-2 melanoma 8.92% | A498 renal 0.53%

COC(=O)c1c2c(c(C)[n+]([O-])c1C)C(=O)C=C(NCc1ccc(OC)cc1)C2=O
inactive: TK-10 renal 28.4%
active: SK-MEL-2 melanoma -22.2% | EKVX NSCLC -57.6% | SN12C renal -63% | UO-31 renal -9.55% | ACHN renal -11.5% | CAKI-1 renal 0.875% | A498 renal -15.4% | CCRF-CEM leukemia 3.4% | MOLT-4 leukemia -35.5%

O=C(c1ccccc1)C1C(=O)N2C(=S)N(c3ccccc3)C(=O)C2C1c1ccc(Cl)cc1 (stereo not given)
inactive: SK-MEL-2 melanoma 99.5% | EKVX NSCLC 100% | SN12C renal 91.7% | UO-31 renal 66.8% | TK-10 renal 126% | ACHN renal 91.8% | CAKI-1 renal 82.9% | A498 renal 81.9% | CCRF-CEM leukemia 98% | MOLT-4 leukemia 102%

CCOC(=O)C1=NN(c2ccccc2)C(=O)/C1=C\N1C(=O)CC(=O)NC1=S
inactive: SK-MEL-2 melanoma 98% | EKVX NSCLC 103% | SN12C renal 95.6% | UO-31 renal 77.4% | TK-10 renal 96% | ACHN renal 101% | CAKI-1 renal 41.2% | A498 renal 104% | CCRF-CEM leukemia 96.2% | MOLT-4 leukemia 99%
